Measurements taken from PubChem BioAssay AID1159580 (chemical genetic matrix, 2015).
Values joined by “and” are separate entries in the source; they are usually repeats but may differ in a detail not shown here. Equal values may be shown once. The whole screen tested about 5,500 compounds, of which about 2,000 (36%) were called active. Another 18% or so got no clear call; they are omitted. Rule as the data show it: active = normalized growth mostly below about 0.91 (no sharp cut-off); inconclusive = no clear call, values can overlap the other calls; inactive = mostly above about 0.92. The list shows a part of the results.

Assay: chemical genetic growth profiling, strain panel (AID 1159580);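 also: tested at 20 µM; growth read once vehicle control cultures reached saturation at 30 °C; 1 = growth at the plate median or of vehicle wells; lower values mean less growth of the strain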
Conditions: S. cerevisiae deletion strains, growth OD

Measured: normalized growth

NC(C(=O)O)C(O)C(=O)O (stereo not drawn)
inactive: locus YAL013W, strain DEP1, hits give low values 1.04 | locus YAL021C, strain ccr4, hits give low values 0.941 | locus YAL026C, strain drs2, hits give low values 0.998 | locus YAL030W, strain snc1, hits give low values 0.98 | locus YBL061C, strain skt5, hits give low values 0.996 | locus YBR009C, strain hhf1, hits give low values 0.955 | locus YBR021W, strain FUR4, hits give low values 0.993 | locus YBR023C, strain chs3, hits give low values 0.994 | locus YBR171W, strain sec66, hits give low values 0.997 | locus YBR229C, strain ROT2, hits give low values 1.01 | locus YBR231C, strain swc5, hits give low values 1.03 | locus YBR279W, strain paf1, hits give low values 0.993 | locus YCL011C, strain gbp2, hits give low values 0.98 | locus YCL016C, strain dcc1, hits give low values 0.978 | locus YCL029C, strain bik1, hits give low values 1.03 | locus YCL061C, strain MRC1, hits give low values 1 | locus YCL069W, strain vba3, hits give low values 0.991 | locus YCR088W, strain abp1, hits give low values 1 | locus YDL005C, strain med2, hits give low values 0.982 | locus YDL035C, strain GPR1, hits give low values 1.02 | locus YDL040C, strain nat1, hits give low values 0.996 | locus YDL074C, strain BRE1, hits give low values 1.02 | locus YDL101C, strain DUN1, hits give low values 1.02 | locus YDL134C, strain PPH21, hits give low values 1.01 | locus YDL185W, strain tfp1, hits give low values 1.02 | locus YDL192W, strain arf1, hits give low values 1.02 | locus YDR001C, strain nth1, hits give low values 0.97 | locus YDR069C, strain doa4, hits give low values 0.969 | locus YDR101C, strain arx1, hits give low values 1.04 | locus YDR137W, strain rgp1, hits give low values 0.982 | locus YDR159W, strain sac3, hits give low values 1.05 | locus YDR162C, strain NBP2, hits give low values 1.04 | locus YDR195W, strain ref2 0.973 | locus YDR297W, strain sur2, hits give low values 0.994 | locus YDR318W, strain mcm21, hits give low values 1.01 | locus YDR334W, strain swr1, hits give low values 0.983 | locus YDR335W, strain msn5, hits give low values 0.986 | locus YDR388W, hits give low values 1.02 | locus YDR392W, strain spt3, hits give low values 0.91 | locus YDR502C, strain sam2, hits give low values 1.03 | locus YEL003W, strain gim4, hits give low values 0.999 | locus YEL037C, strain rad23, hits give low values 0.983 | locus YEL061C, strain CIN8 (second series), hits give low values 0.99 | locus YEL061C, strain CIN8, hits give low values 1.01 | locus YER015W, strain faa2, hits give low values 0.997 | locus YER016W, strain bim1, hits give low values 0.991 | locus YER110C, hits give low values 1.03 | locus YER111C, strain swi4, hits give low values 0.994 | locus YER155C, strain BEM2 (second series), hits give low values 1.03 | locus YER155C, strain BEM2, hits give low values 0.983 | locus YER167W, strain BCK2, hits give low values 1.01 | locus YFR010W, strain ubp6, hits give low values 0.986 | locus YGL078C, strain dbp3, hits give low values 1.02 | locus YGL086W, strain mad1, hits give low values 1 | locus YGL167C, strain pmr1, hits give low values 0.969 | locus YGL173C, strain kem1, hits give low values 0.999 | locus YGL227W, strain vid30, hits give low values 0.997 | locus YGL240W, strain doc1, hits give low values 1 | locus YGL248W, strain PDE1, hits give low values 1.02 | locus YGL253W, strain hxk2, hits give low values 1.02 | locus YGR078C, strain PAC10, hits give low values 1.02 | locus YGR135W, strain pre9, hits give low values 1.01 | locus YGR252W, strain gcn5, hits give low values 0.999 | locus YHR013C, strain ard1, hits give low values 0.969 | locus YHR027C, strain rpn1, hits give low values 0.991 | locus YHR030C, strain SLT2, hits give low values 1 and 1.03 | locus YHR079C, strain IRE1 (second series), hits give low values 1.02 | locus YHR079C, strain IRE1, hits give low values 1.03 | locus YHR094C, strain hxt1, hits give low values 1.02 | locus YHR129C, strain ARP1, hits give low values 1.01 | locus YHR142W, strain chs7, hits give low values 0.983 | locus YHR200W, strain rpn10, hits give low values 1.02 | locus YIL066C, strain RNR3, hits give low values 1.02 | locus YIL073C, strain SPO22, hits give low values 1.09 | locus YIL125W, strain kgd1, hits give low values 1.01 | locus YIR030C, strain dcg1, hits give low values 1.02 | locus YJL092W, strain hpr5, hits give low values 0.986 | locus YJL095W, strain BCK1 (second series), hits give low values 0.993 | locus YJL095W, strain BCK1, hits give low values 1.03 and 1.06 | locus YJL115W, strain asf1, hits give low values 0.965 | locus YJL129C, strain trk1, hits give low values 1.02 | locus YJL134W, strain LCB3, hits give low values 1.01 | locus YJL154C, strain vps35, hits give low values 0.987 | locus YJL164C, strain tpk1, hits give low values 0.96 | locus YJL166W, strain qcr8, hits give low values 0.988 | locus YJL168C, strain set2, hits give low values 1.01 | locus YJL187C, strain SWE1 (second series), hits give low values 1.03 | locus YJR043C, strain POL32, hits give low values 1.02
